# Measured values as given in PubChem BioAssay AID1159580 (chemical genetic matrix, 2015).
# Among all 5,500 compounds or so, about 2,000 (36%) were called active. About 18% were inconclusive and are not listed. This is one part of the list. A number with no mark means an inactive call. No stated cut-off is given here; in the data, active means normalized growth mostly below about 0.91 (no sharp cut-off); inconclusive means no clear call, values can overlap the other calls; inactive means mostly above about 0.92.
# Assay: chemical genetic growth profiling, strain panel (AID 1159580);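 further: tested at 20 µM; growth read once vehicle control cultures reached saturation at 30 °C; 1 = growth at the plate median or of vehicle wells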
# Conditions: growth OD
# [1] = S. cerevisiae deletion strains, locus YDR150W, strain NUM1, stronger effect = lower value
# [2] = S. cerevisiae deletion strains, locus YMR263W, strain SAP30, stronger effect = lower value
# [3] = S. cerevisiae deletion strains, locus YMR307W, strain GAS1, stronger effect = lower value
# [4] = S. cerevisiae deletion strains, locus YNL322C, strain KRE1, stronger effect = lower value
# [5] = S. cerevisiae deletion strains, locus YDL101C, strain DUN1, stronger effect = lower value
# [6] = S. cerevisiae deletion strains, locus YHR030C, strain SLT2, stronger effect = lower value
# [7] = S. cerevisiae deletion strains, locus YHR079C, strain IRE1, stronger effect = lower value
# [8] = S. cerevisiae deletion strains, locus YJL095W, strain BCK1, stronger effect = lower value
# [9] = S. cerevisiae deletion strains, locus YJR066W, strain TOR1, stronger effect = lower value
# [10] = S. cerevisiae deletion strains, locus YLR113W, strain HOG1, stronger effect = lower value
# [11] = S. cerevisiae deletion strains, locus YNL183C, strain NPR1, stronger effect = lower value
# [12] = S. cerevisiae deletion strains, locus YOR231W, strain MKK1, stronger effect = lower value
# [13] = S. cerevisiae deletion strains, locus YPL256C, strain CLN2, stronger effect = lower value
smiles,measurement,setting,value
CC(C)(C)c1cc(/C=C(\C#N)C(N)=S)cc(C(C)(C)C)c1O,normalized growth,"S. cerevisiae deletion strains, locus YAL040C, strain CLN3, stronger effect = lower value",0.912
same,normalized growth,"S. cerevisiae deletion strains, locus YCL061C, strain MRC1 (second series), stronger effect = lower value",1.01
same,normalized growth,[1],1
same,normalized growth,"S. cerevisiae deletion strains, locus YDR363W, strain ESC2, stronger effect = lower value",1.04
same,normalized growth,"S. cerevisiae deletion strains, locus YER002W, strain NOP16, stronger effect = lower value",0.997
same,normalized growth,[2],1.01
same,normalized growth,[3],1.01
same,normalized growth,"S. cerevisiae deletion strains, locus YNL175C, strain NOP13, stronger effect = lower value",1.02
same,normalized growth,"S. cerevisiae deletion strains, locus YNL197C, strain WHI3, stronger effect = lower value",0.913
same,normalized growth,"S. cerevisiae deletion strains, locus YNL224C, strain SQS1, stronger effect = lower value",0.929
same,normalized growth,[4],1.02
same,normalized growth,"S. cerevisiae deletion strains, locus YOR083W, strain WHI5 (second series), stronger effect = lower value",0.832 (active)
O=C1c2ccccc2C(=O)N1CNc1ccc(N2CCOCC2)cc1,normalized growth,"S. cerevisiae deletion strains, locus YAL013W, strain DEP1, stronger effect = lower value",1
same,normalized growth,"S. cerevisiae deletion strains, locus YBR229C, strain ROT2, stronger effect = lower value",1
same,normalized growth,"S. cerevisiae deletion strains, locus YCL061C, strain MRC1, stronger effect = lower value",0.999
same,normalized growth,[5],1.01
same,normalized growth,[1],0.901
same,normalized growth,"S. cerevisiae deletion strains, locus YEL061C, strain CIN8, stronger effect = lower value",0.986
same,normalized growth,"S. cerevisiae deletion strains, locus YGR078C, strain PAC10, stronger effect = lower value",1
same,normalized growth,[6],0.976
same,normalized growth,"S. cerevisiae deletion strains, locus YHR087W, strain rtc3, stronger effect = lower value",1.02
same,normalized growth,"S. cerevisiae deletion strains, locus YJR043C, strain POL32, stronger effect = lower value",1
same,normalized growth,"S. cerevisiae deletion strains, locus YJR075W, strain HOC1, stronger effect = lower value",1.01
same,normalized growth,"S. cerevisiae deletion strains, locus YKL190W, strain CNB1, stronger effect = lower value",0.994
same,normalized growth,"S. cerevisiae deletion strains, locus YLR039C, strain RIC1, stronger effect = lower value",1.02
same,normalized growth,"S. cerevisiae deletion strains, locus YLR058C, strain SHM2 (second series), stronger effect = lower value",0.997
same,normalized growth,"S. cerevisiae deletion strains, locus YLR085C, strain ARP6, stronger effect = lower value",0.977
same,normalized growth,"S. cerevisiae deletion strains, locus YLR262C, strain YPT6, stronger effect = lower value",1.01
same,normalized growth,"S. cerevisiae deletion strains, locus YML094W, strain GIM5, stronger effect = lower value",1.02
same,normalized growth,"S. cerevisiae deletion strains, locus YMR219W, strain ESC1, stronger effect = lower value",1
same,normalized growth,[2],0.993
same,normalized growth,[3],1.01
same,normalized growth,"S. cerevisiae deletion strains, locus YNL153C, strain GIM3, stronger effect = lower value",1.01
same,normalized growth,"S. cerevisiae deletion strains, locus YNL298W, strain CLA4 (second series), stronger effect = lower value",1.02
same,normalized growth,[4],0.977
same,normalized growth,"S. cerevisiae deletion strains, locus YNR030W, strain Alg12, stronger effect = lower value",0.994
same,normalized growth,"S. cerevisiae deletion strains, locus YOL006C, strain TOP1, stronger effect = lower value",0.997
same,normalized growth,"S. cerevisiae deletion strains, locus YPL055C, strain LGE1, stronger effect = lower value",0.861
same,normalized growth,"S. cerevisiae deletion strains, locus YPL241C, strain CIN2, stronger effect = lower value",1.01
same,normalized growth,"S. cerevisiae deletion strains, locus YPR135W, strain CTF4, stronger effect = lower value",1.09
same,normalized growth,"S. cerevisiae strains, strain wild type, stronger effect = lower value",1.02
OC[C@H]1O[C@H](O[C@]2(CCl)O[C@H](CCl)[C@@H](O)[C@@H]2O)[C@H](O)[C@@H](O)[C@H]1Cl,normalized growth,[6],1.04
same,normalized growth,[7],0.979
same,normalized growth,[8],0.996
same,normalized growth,[9],0.952
same,normalized growth,[10],0.977
same,normalized growth,[11],0.895
same,normalized growth,[12],0.972
same,normalized growth,[13],0.984
FC(F)(F)c1ccc(N2CCc3ccccc3C2)c(NC(=S)Nc2cc(Cl)cc(Cl)c2)c1,normalized growth,"S. cerevisiae deletion strains, locus YAR019C, strain CDC15, stronger effect = lower value",0.972
same,normalized growth,"S. cerevisiae deletion strains, locus YBL105C, strain PKC1, stronger effect = lower value",0.981
same,normalized growth,"S. cerevisiae deletion strains, locus YBR135W, strain CKS1, stronger effect = lower value",0.978
same,normalized growth,"S. cerevisiae deletion strains, locus YBR136W, strain MEC1, stronger effect = lower value",0.997
same,normalized growth,"S. cerevisiae deletion strains, locus YBR160W, strain CDC28, stronger effect = lower value",0.989
same,normalized growth,"S. cerevisiae deletion strains, locus YDL017W, strain CDC7, stronger effect = lower value",0.982
same,normalized growth,"S. cerevisiae deletion strains, locus YDL028C, strain MPS1, stronger effect = lower value",0.987
same,normalized growth,[5],0.978
same,normalized growth,"S. cerevisiae deletion strains, locus YDL108W, strain KIN28, stronger effect = lower value",0.998
same,normalized growth,"S. cerevisiae deletion strains, locus YDL132W, strain cdc53, stronger effect = lower value",0.985
same,normalized growth,"S. cerevisiae deletion strains, locus YDL214C, strain PRR2, stronger effect = lower value",0.924
same,normalized growth,"S. cerevisiae deletion strains, locus YDR052C, strain DBF4, stronger effect = lower value",0.98
same,normalized growth,"S. cerevisiae deletion strains, locus YDR054C, strain cdc34, stronger effect = lower value",0.969
same,normalized growth,"S. cerevisiae deletion strains, locus YDR226W, strain ADK1, stronger effect = lower value",0.99
same,normalized growth,"S. cerevisiae deletion strains, locus YDR477W, strain SNF1, stronger effect = lower value",0.937
same,normalized growth,"S. cerevisiae deletion strains, locus YER123W, strain YCK3, stronger effect = lower value",0.908
same,normalized growth,"S. cerevisiae deletion strains, locus YER133W, strain GLC7, stronger effect = lower value",0.939
same,normalized growth,"S. cerevisiae deletion strains, locus YFL009W, strain cdc4, stronger effect = lower value",0.983
same,normalized growth,"S. cerevisiae deletion strains, locus YFL029C, strain CAK1, stronger effect = lower value",0.975
same,normalized growth,"S. cerevisiae deletion strains, locus YFR003C, strain YPI1, stronger effect = lower value",0.993
same,normalized growth,"S. cerevisiae deletion strains, locus YFR019W, strain FAB1, stronger effect = lower value",0.957
same,normalized growth,"S. cerevisiae deletion strains, locus YFR028C, strain CDC14, stronger effect = lower value",0.971
same,normalized growth,"S. cerevisiae deletion strains, locus YGR040W, strain KSS1, stronger effect = lower value",0.939
same,normalized growth,"S. cerevisiae deletion strains, locus YGR052W, strain FMP48, stronger effect = lower value",1.01
same,normalized growth,"S. cerevisiae deletion strains, locus YGR092W, strain DBF2, stronger effect = lower value",0.869
same,normalized growth,[6],1.15
same,normalized growth,[7],1.06
same,normalized growth,"S. cerevisiae deletion strains, locus YHR082C, strain KSP1, stronger effect = lower value",1
same,normalized growth,"S. cerevisiae deletion strains, locus YHR205W, strain SCH9, stronger effect = lower value",0.962
same,normalized growth,"S. cerevisiae deletion strains, locus YIL147C, strain SLN1, stronger effect = lower value",0.993
same,normalized growth,[8],1.02
same,normalized growth,"S. cerevisiae deletion strains, locus YJL128C, strain PBS2, stronger effect = lower value",0.968
same,normalized growth,"S. cerevisiae deletion strains, locus YJL157C, strain FAR1, stronger effect = lower value",0.908
same,normalized growth,"S. cerevisiae deletion strains, locus YJR016C, strain ILV3, stronger effect = lower value",0.985
same,normalized growth,"S. cerevisiae deletion strains, locus YJR066W, strain TOR1 (second series), stronger effect = lower value",0.899
same,normalized growth,[9],1.02
same,normalized growth,"S. cerevisiae deletion strains, locus YKL048C, strain ELM1, stronger effect = lower value",0.963
same,normalized growth,"S. cerevisiae deletion strains, locus YKL067W, strain YNK1, stronger effect = lower value",0.931
same,normalized growth,"S. cerevisiae deletion strains, locus YKL101W, strain HSL1, stronger effect = lower value",0.959
same,normalized growth,"S. cerevisiae deletion strains, locus YKL193C, strain SDS22, stronger effect = lower value",0.974
same,normalized growth,"S. cerevisiae deletion strains, locus YKL203C, strain TOR2, stronger effect = lower value",1.02
same,normalized growth,[10],1.03
same,normalized growth,"S. cerevisiae deletion strains, locus YLR133W, strain CKI1, stronger effect = lower value",0.936
same,normalized growth,"S. cerevisiae deletion strains, locus YLR403W, strain SFP1, stronger effect = lower value",0.945
same,normalized growth,"S. cerevisiae deletion strains, locus YML070W, strain DAK1, stronger effect = lower value",0.938
same,normalized growth,"S. cerevisiae deletion strains, locus YMR001C, strain CDC5, stronger effect = lower value",0.969
same,normalized growth,"S. cerevisiae deletion strains, locus YMR205C, strain PFK2 (second series), stronger effect = lower value",0.947
same,normalized growth,"S. cerevisiae deletion strains, locus YMR277W, strain FCP1, stronger effect = lower value",0.972
same,normalized growth,"S. cerevisiae deletion strains, locus YNL006W, strain LST8, stronger effect = lower value",0.984
same,normalized growth,"S. cerevisiae deletion strains, locus YNL020C, strain ARK1, stronger effect = lower value",0.934
same,normalized growth,"S. cerevisiae deletion strains, locus YNL161W, strain CBK1, stronger effect = lower value",0.978
same,normalized growth,[11],1.03
same,normalized growth,"S. cerevisiae deletion strains, locus YNL207W, strain RIO2, stronger effect = lower value",0.979
same,normalized growth,"S. cerevisiae deletion strains, locus YNL222W, strain SSU72, stronger effect = lower value",0.979
same,normalized growth,"S. cerevisiae deletion strains, locus YNL307C, strain MCK1 (second series), stronger effect = lower value",0.941
same,normalized growth,"S. cerevisiae deletion strains, locus YOL078W, strain AVO1, stronger effect = lower value",0.976
same,normalized growth,"S. cerevisiae deletion strains, locus YOL136C, strain PFK27, stronger effect = lower value",0.956
same,normalized growth,"S. cerevisiae deletion strains, locus YOR061W, strain CKA2, stronger effect = lower value",0.908
same,normalized growth,"S. cerevisiae deletion strains, locus YOR119C, strain RIO1, stronger effect = lower value",0.98
same,normalized growth,[12],1.01
same,normalized growth,"S. cerevisiae deletion strains, locus YOR329C, strain SCD5, stronger effect = lower value",0.985
same,normalized growth,"S. cerevisiae deletion strains, locus YPL031C, strain PHO85, stronger effect = lower value",0.929
same,normalized growth,"S. cerevisiae deletion strains, locus YPL153C, strain RAD53, stronger effect = lower value",0.931
same,normalized growth,"S. cerevisiae deletion strains, locus YPL204W, strain HRR25, stronger effect = lower value",0.939
same,normalized growth,"S. cerevisiae deletion strains, locus YPL209C, strain IPL1, stronger effect = lower value",0.982
same,normalized growth,[13],1.07
same,normalized growth,"S. cerevisiae deletion strains, locus YPR025C, strain CCL1, stronger effect = lower value",0.967
same,normalized growth,"S. cerevisiae deletion strains, locus YPR106W, strain ISR1, stronger effect = lower value",0.982
same,normalized growth,"S. cerevisiae deletion strains, locus YPR111W, strain DBF20, stronger effect = lower value",0.985
same,normalized growth,"S. cerevisiae deletion strains, strain NNK1, stronger effect = lower value",0.991
same,normalized growth,"S. cerevisiae deletion strains, strain TSCII, stronger effect = lower value",0.972
